The values below come from PubChem BioAssay (EPA / NIEHS).

Assay [1] is described as follows: CCTE_Shafer_MEA_dev_burst_duration_mean: CCTE's Neural Network Formation Assay for Mean Burst Duration, Shafer Lab (AID 2284045).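 For AC50: curve fitted for loss meaning shorter burst duration than DMSO.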 Put shortly: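 Network-formation assay in primary rat cortical neurons; treatment spans twelve days of development. Mean burst duration per well is integrated by trapezoidal AUC and fitted in the loss-of-signal direction against DMSO baseline.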

Assay [2] is described as follows: CCTE_Shafer_MEA_dev_interburst_interval_mean: CCTE's Neural Network Formation Assay for Mean Interburst Interval, Shafer Lab (AID 2284046).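 Note: well-mean interburst interval of bursting electrodes as AUC over four recording days; curve fitted for decrease in interburst interval relative to DMSO.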 An outline of the steps: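 Network formation assay in primary rat cortical cultures, exposed from DIV 0 to 12. Mean interburst interval per well, integrated as AUC over four recordings.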
Assay [3] can be described thus: CCTE_Shafer_MEA_dev_inter_network_spike_interval_mean: CCTE's Neural Network Formation Assay for Mean Inter-network Spike Interval, Shafer Lab (AID 2284047).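 For AC50: potency for a decrease in mean inter-network spike interval below DMSO.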 Put shortly: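 Compound was given at plating to primary rat cortical neurons and renewed with full medium changes on DIV 5 and 9. Extracellular activity was recorded on days 5, 7, 9, 12; AUC values were fitted for loss relative to DMSO control.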

Assay [4] can be described thus: CCTE_Shafer_MEA_dev_network_spike_number: CCTE's Neural Network Formation Assay for Number of Network Spikes, Shafer Lab (AID 2284048).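 For AC50: fit as a loss of signal meaning fewer network spikes than DMSO.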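 Note: synchronized bursts across electrodes counted on days 5 7 9 12 and integrated as AUC.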 An outline of the steps: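 Extracellular recordings from 16-electrode wells track network formation in rat cortical cultures under continuous treatment from plating. The endpoint is network spike number, expressed as AUC across DIV 5–12 relative to DMSO vehicle.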

Assay [5] can be described thus: CCTE_Shafer_MEA_dev_network_spike_peak: CCTE's Neural Network Formation Assay for Mean Number of Electrodes in Network Spike, Shafer Lab (AID 2284049).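 For AC50: fitted for loss of signal meaning fewer electrodes in network spikes than DMSO.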 Put shortly:
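Continuous 12-day exposure of rat cortical cultures, starting at plating, on MEA plates. Endpoint: electrodes participating in network-spike peaks, AUC across DIV 5–12, DMSO as negative control.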

Assay [6] can be described thus: CCTE_Shafer_MEA_dev_spike_duration_mean: CCTE's Neural Network Formation Assay for Mean Spike Duration, Shafer Lab (AID 2284051).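 For AC50: potency for a decrease in mean network spike duration versus DMSO.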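 Note: mean network spike duration pooled as area under curve over DIV 5 to 12 recordings.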 An outline of the steps:
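With DMSO as baseline, loss of mean network spike duration was scored from extracellular recordings of rat cortical neurons on MEA plates. Exposure spanned plating to DIV 12; the four recording days were collapsed into one AUC value.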

Assay [7] can be described thus: CCTE_Shafer_MEA_dev_network_spike_duration_std: CCTE's Neural Network Formation Assay for Standard Deviation of Network Spike Duration, Shafer Lab (AID 2284052).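 Note: area under curve of spike duration SD across recording days 5 to 12; hits are decreases in network spike duration SD versus DMSO vehicle.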 An outline of the steps:
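Developing networks of rat cortical neurons were exposed over twelve days in vitro on 48-well MEA plates. Trapezoidal AUC of recordings (DIV 5–12) was analysed for signal loss relative to DMSO vehicle.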

A short description of assay [8]: CCTE_Shafer_MEA_dev_per_network_spike_spike_number_mean: CCTE's Neural Network Formation Assay for Mean Number of Spikes in a Network Spike, Shafer Lab (AID 2284053). An outline of the steps:
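First, rat cortical cells (1.5 x 10^5/well) were seeded onto MEA wells; second, dosing began at plating and was refreshed on DIV 5 and 9; finally, network-spike spike counts across DIV 5–12 were summarized as AUC.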

Assay [9] is described as follows: CCTE_Shafer_MEA_dev_per_network_spike_spike_percent: CCTE's Neural Network Formation Assay for Percent of Spikes in a Network Spike, Shafer Lab (AID 2284054). Put shortly:
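Developing networks of rat cortical neurons are dosed at day 0 and recorded extracellularly four times up to day 12. The endpoint is the area under the curve of percent spikes in network spikes, fitted in the negative direction relative to DMSO.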

Assay [10] is described as follows: CCTE_Shafer_MEA_dev_LDH: CCTE's Lactate Dehydrogenase Assay for Cytotoxicity in the Neural Network Formation Assay, Shafer Lab (AID 2284068; active = hit-call score of the fitted dose curve at least 0.9, where 1 is the maximum;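 note: exposure for twelve days from plating with re-dosing on DIV 5 and 9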). Put shortly:
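Developing rat cortical networks on MEA plates are exposed to compound for 12 days from plating. LDH activity is measured spectrophotometrically, with DMSO as baseline.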

Assay [11] is described as follows: CCTE_Shafer_MEA_dev_AB: CCTE's Alamar Blue Assay for Cytotoxicity in the Neural Network Formation Assay, Shafer Lab (AID 2284083; active = hit-call score of the fitted dose curve at least 0.9, where 1 is the maximum;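 note: resazurin reduction fluorescence as viability of cultured neurons; twelve days of exposure from plating with re-dosing on DIV 5 and 9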). An outline of the steps:
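Cytotoxicity companion to the developmental MEA: primary rat cortical neurons, 12-day exposure starting day 0, compound refreshed DIV 5 and 9; resazurin fluorescence, fitted against DMSO vehicle.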
In general terms: The colour change of resazurin is a common sign of viable cells or microbes.

The nature of assay [12]: CCTE_Shafer_MEA_dev_mutual_information_norm: CCTE's Neural Network Formation Assay for Mutual Information Normalization, Shafer Lab (AID 2284091).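 For AC50: mutual information between electrodes summarised as area under curve across four recording days; potency is for a decrease in mutual information relative to DMSO.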 An outline of the steps:
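Exposure of primary rat cortical neurons began at plating and ran to DIV 12, with full media and treatment renewal after DIV 5 and 9 recordings. Mutual information AUC (DIV 5–12) was analysed for loss versus DMSO.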

Assay [13] in a line: CCTE_Shafer_MEA_dev_correlation_coefficient_mean: CCTE's Neural Network Formation Assay for Mean Correlation Coefficient, Shafer Lab (AID 2284093).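 For AC50: well mean pairwise spike train correlation integrated as AUC over recording days 5 to 12; potency fitted for loss of correlation relative to DMSO vehicle wells.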 Put shortly: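 Extracellular firing from rat cortical networks on 48-well MEAs, DMSO-referenced, negative fitting direction. Compound present from plating to DIV12; mean pairwise correlation per well integrated over DIV5–12 recordings by trapezoidal AUC.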

Assay [14] can be described thus: UKN2_HCS_IMR90_neural_migration: University of Konstanz (UKN) Leist Lab Neural Crest Cell Migration Assay in human induced IMR90 Pluripotent Stem Cells (UKN2) (AID 2284204). To be noted: actives raise or lower the signal. Put shortly:
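Using a 96-well stopper format with PLO/laminin/fibronectin coating, neural crest cells from iPSC migrate in cytokine-supplemented N2-S medium; after 24 h, chemicals are applied for a further 24 h, then cells are imaged after dye staining.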

Another assay has as its system DIO2 (gene 1734). Description: CCTE_GLTED_hDIO2: CCTE's human Deiodinase 2 (DIO2) Inhibition Assay, Great Lakes Toxicology and Ecology Division (GLTED) Lab (AID 2284050; active = hit-call score of the fitted dose curve at least 0.9, where 1 is the maximum). An outline of the steps:
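Iodide released by human deiodinase 2 over 3 h with test chemical, measured spectrophotometrically via Sandell-Kolthoff cerium/arsenic reaction. Run n=3; inhibition referenced to DMSO.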

The next assay deals with DIO3 (gene 1735). Description: CCTE_GLTED_hDIO3: CCTE's human Deiodinase 3 (DIO3) Inhibition Assay, Great Lakes Toxicology and Ecology Division (GLTED) Lab (AID 2284055; active = hit-call score of the fitted dose curve at least 0.9, where 1 is the maximum;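 note: potency is for inhibition seen as loss of released iodide signal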). Put shortly:
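Inhibition is read as reduced iodide release, measured spectrophotometrically by the Sandell-Kolthoff cerium/arsenic reaction. Adenovirus-expressed human DIO3 enzyme is exposed to chemical for 3 h, n=3 plates. Iodinated chemicals, nitrite, iron or thiocyanate may interfere.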

A short description of assay [15]: CCTE_Shafer_MEA_acute_LDH: CCTE's Lactate Dehydrogenase Assay for Cytotoxicity in the Neural Acute Assay, Shafer Lab (AID 2284086; active = hit-call score of the fitted dose curve at least 0.9, where 1 is the maximum;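 note: active means LDH release rises above DMSO vehicle level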). An outline of the steps: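 LDH released during 40 min compound exposure of primary rat cortical cultures, quantified by absorbance at 490 nm in collected medium. Fitting direction positive versus DMSO vehicle.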
The nature of assay [16]: UKN4_HCS_LUHMES_neurite_outgrowth: University of Konstanz (UKN) Leist Lab Neurite Outgrowth Assay in human LUHMES cells (UKN4) (AID 2284206). To be noted: actives raise or lower the signal. Put shortly:
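After 24 h compound treatment beginning shortly after replating of 2-day-differentiated LUHMES cells, calcein-AM and H-33342 live staining allowed high-content imaging of neurite area and viability. Fitted bidirectionally against DMSO.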

Several values for one entry are separate records, joined by “and”; a condition that tells them apart may be missing. Identical values can stand only once. Records with an inconclusive call do not appear. Some compounds were tested as several samples or in several runs, with calls that do not always agree. Activity calls are given as the source filed them. Rule for the calls, unless noted: active = hit-call score of the fitted dose curve at least 0.9, where 1 is the maximum; inactive = score below 0.9.

The AC50 is the midpoint of the concentration-response curve, whichever way the signal moves. Regarding `CCOP(=S)(OCC)OC(Cl)C(Cl)(Cl)Cl` (stereo unspecified), the half-maximal activity concentration (AC50) in assay [1] was 23.4 µM (active); in assay [2] it was 50 µM (active) and 13.7 µM (active); in [3], 13.1 µM (active); in [4], 23.1 µM (active); in [5] it was 50 µM (active) and 20.2 µM (active); in assay [6] it was 50 µM (active) and 23.4 µM (active). The AC50 in assay [7] was 13.9 µM (active); in assay [8], 50 µM (active) and 17.4 µM (active); in assay [9] it was 26.7 µM (active) and 18.6 µM (active); in assay [10] it was 31 µM (active) and 21.4 µM (active); in assay [11] it was 30.7 µM (active) and 17.8 µM (active); in assay [12] it was 15.9 µM (active) and 18 µM (active). Moreover, the AC50 in assay [13] was 21.2 µM (active) and 17.8 µM (active). Also, the call in [1], in [3], in assay [4], in assay [7] and in [14] was inactive.
`CN(C)[C@@H]1C(=O)C(C(N)=O)=C(O)[C@@]2(O)C(=O)C3=C(O)c4c(O)cccc4[C@@](C)(O)[C@H]3[C@H](O)[C@@H]12`: the outcome in assay [1], in assay [2], in assay [3], in assay [4], in assay [7] and in assay [15] was inactive. Also, in assay [12], the molecule was called inactive. Further, the AC50 in assay [5] was 50 µM (active); with DIO2 (gene 1734), 100 µM (active) and 61.6 µM (active); in [6] it was 66.2 µM (active); in assay [8], 50 µM (active); in assay [9] it was 89.4 µM (active); with DIO3 (gene 1735), 71.9 µM (active) and 25.6 µM (active) and 24.8 µM (active). Moreover, the concentration at half-maximal activity (AC50) in [10] is 77.7 µM (active); in assay [11], 50 µM (active); in [13], 88.2 µM (active); in assay [14] it was 116 µM (active).
In the case of `CCOP(=S)(Oc1cnc(C(C)(C)C)nc1)OC(C)C` (stereo unspecified), the outcome in assay [1], in [3], in assay [4], in assay [7], in assay [15] and in assay [14] was inactive. Further, the AC50 was 50 µM (active) and 16.6 µM (active) in assay [2]; 14.8 µM (active) in assay [4]; 85.8 µM (active) and 13 µM (active) in assay [5]; 74.9 µM (active) and 9.65 µM (active) in assay [6]; 67.3 µM (active) and 9.31 µM (active) in [8]; 84.5 µM (active) and 23 µM (active) in assay [9]. Also, the half-maximal activity concentration (AC50) in assay [10] was 77.4 µM (active) and 20.6 µM (active); in assay [11], 80.1 µM (active) and 25.9 µM (active); in assay [12], 80.9 µM (active) and 13.4 µM (active); in [13], 79.7 µM (active) and 17.4 µM (active).
For `CCOP(=S)(OCC)SCCSCC`, the molecule was called inactive in assay [1], in assay [2], in assay [3], in [4], in [5] and in assay [6]. In addition, the call in assay [7], in assay [8], in [9], in assay [10], in assay [11] and in assay [15] was inactive. The call in [12] and in assay [13] was inactive.
For `CCOP(=S)(OCC)Oc1ccc([N+](=O)[O-])cc1`, the outcome in [1], in assay [2], in assay [3], in [4], in assay [5] and in [6] was inactive. Moreover, the result in assay [7], in [8], in [9], in [10], in assay [11] and in [12] was inactive. In assay [13], the call was inactive.
Turning to `COP(=O)(OC)OC(Br)C(Cl)(Cl)Br` (stereo unspecified), the half-maximal activity concentration (AC50) in [1] was 12.8 µM (active); in assay [2], 8.78 µM (active) and 10.1 µM (active); in assay [3] it was 2.15 µM (active); in assay [4], 3.48 µM (active) and 13.2 µM (active); in assay [5], 9.05 µM (active) and 11.9 µM (active); in assay [6], 8.37 µM (active) and 12.8 µM (active). Besides, the AC50 was 4.26 µM (active) and 9.92 µM (active) in assay [7]; 8.92 µM (active) and 10.3 µM (active) in [8]; 8.6 µM (active) and 12 µM (active) in [9]; 6.64 µM (active) and 17.1 µM (active) in assay [10]; 7.73 µM (active) and 16.4 µM (active) in assay [11]; 4.85 µM (active) and 13 µM (active) in [12]. The half-maximal activity concentration (AC50) in assay [13] was 8.49 µM (active) and 16 µM (active); in assay [14], 25.4 µM (active). In addition, the result in [1] and in [3] was inactive.
In the case of `O=[N+]([O-])c1cc(C(F)(F)F)c(Cl)c([N+](=O)[O-])c1Nc1ncc(C(F)(F)F)cc1Cl`, the AC50 in assay [1] is 0.549 µM (active); in assay [2] it was 885 nM (active); in assay [3], 1.9 µM (active); in [4] it was 0.425 µM (active); in assay [5], 1.06 µM (active); with DIO2 (gene 1734), 2.04 µM (active). In addition, the concentration at half-maximal activity (AC50) in assay [6] was 0.734 µM (active); in assay [7], 0.291 µM (active); in [8], 0.771 µM (active); in [9], 0.742 µM (active); with DIO3 (gene 1735), 2.04 µM (active); in [10], 0.871 µM (active). In addition, the AC50 was 1.01 µM (active) in assay [11], 328 nM (active) in assay [12], 0.65 µM (active) in assay [13] and 0.638 µM (active) in assay [14]. Besides, the call in assay [15] was inactive.
As for `CC(C)N(C(=O)SCC(Cl)=C(Cl)Cl)C(C)C`, the outcome in assay [1], in assay [2], in [3], in [4], in [7] and in assay [15] was inactive. For the same molecule, the AC50 in assay [5] is 15 µM (active); in assay [6], 27.3 µM (active); in [8], 15 µM (active); in assay [9], 15 µM (active); in assay [10], 10.7 µM (active); in assay [11], 21.8 µM (active). The figures for the AC50 in [12], in assay [13] and in [16] were 15000 nM (active), 15 µM (active) and 15.9 µM (active), respectively.
